According to PubChem BioAssay (NCATS):
Several values for one entry are separate records, joined by “and”; a condition that tells them apart may be missing. Equal values may be shown once. Records with an inconclusive call do not appear. A call without a number means that no potency is given here. Activity calls are given as the source filed them. Unless noted, calls come from the whole dose curve; as a rule, active = well fitted curve in the direction sought with a large enough effect; inconclusive = small, poorly fitted or top-dose-only effect, or another doubt; inactive = no such curve, though single readings can be large; an effect the other way counts as inactive or inconclusive.

Tests used:
[1] = Cell Viability - Jurkat (AID 426;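 active = dose-dependent loss of cell ATP signal giving a full or clear fitted curve, ranked by lower potency value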;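 note: potency is the fitted concentration of half-maximal effect; cells exposed to compound for 40 hours at 37 °C before ATP read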); details: qHTS
How it was run: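 Cells of the human T-cell leukemia line Jurkat (E6-1) are seeded at 5000 per well, treated with compound across a concentration range for 40 hours at 37 °C, then lysed with CellTiter-Glo; luminescence reports ATP.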

[2] = Cell Viability - HepG2 (AID 433; calls by dose curve;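 note: potency is the fitted concentration of half-maximal effect; potency for ATP loss meaning cytotoxicity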); details: qHTS
How it was run: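 In this qHTS format, a 40 h, 37 °C compound incubation of HepG2 cells in complete medium precedes a 20 min CellTiter-Glo step at room temperature. Tamoxifen and doxorubicin serve as positive controls; Hill-equation fits yield AC50.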

[3] = Cell Viability - HUV-EC-C (AID 542); details: HUV-EC-C endothelial cell viability, qHTS; series mostly up to 92.2 µM; note: nearly all actives have a fitted effect of over 35% in size
How it was run: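 Cells were seeded at 1000 per well and incubated 5 hr at 37 °C before compound addition. After 40 hr at 37 °C, CellTiter-Glo reagent was added for 20 min and luminescence read. AC50 values came from Hill-equation modelling.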

[4] = Cell Viability - H-4-II-E (AID 543); details: H-4-II-E rat hepatoma viability; series mostly up to 92.2 µM; note: nearly all actives have a fitted effect of over 35% in size; note: potency is the fitted concentration of half-maximal effect
How it was run: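 Cells seeded at 1500 per well and rested 5 hr; compounds added; 40 hr incubation at 37 °C; CellTiter-Glo added, 20 min at room temperature; luminescence read. Hill-equation fits gave AC50.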

[5] = Cell Viability - Mesenchymal (AID 546); details: mesenchymal cells viability, qHTS; activity change, negative = cytotoxicity: at 91.7 µM (top of the series);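 note: cells exposed to compound for 40 hours before reading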; note: potency is the fitted concentration of half-maximal effect
How it was run: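 CellTiter-Glo luminescence (intracellular ATP, 20 min room temperature) after 40 hr compound exposure at 37 °C of 1000 glomerulus-derived human kidney mesenchymal cells/well; AC50 values obtained by fitting qHTS concentration-response data to the Hill equation.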

[6] = Cellular Toxicity (caspase-3) HepG2 (AID 654); details: HepG2 caspase-3 activation, luminescence, 0% = DMSO only, 100% = tamoxifen; series mostly up to 92.2 µM;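 note: cells exposed to compound for 16 hours before reading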
How it was run: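 Caspase 3/7 activation in HepG2 is measured as rising luminescence after a 16 hr treatment at 37 °C. Values are scaled between DMSO basal and 100 uM tamoxifen, and AC50 is fitted with the Hill equation.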

[7] = Cellular Toxicity (caspase-3) HUV-EC-C (AID 656); details: HUV-EC-C cells, caspase-3 activation (apoptosis), vehicle = 0, 100 µM tamoxifen = 100%; series mostly up to 92.2 µM
How it was run: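 Concentration-dependent caspase 3/7 induction was assessed in HUV-EC-C cells exposed for 16 hours. Data scaled between DMSO and tamoxifen (100 uM) controls.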

[8] = Cellular Toxicity (caspase-3) SHSY5Y (AID 657); details: SH-SY5Y caspase-3 activation, DMSO zero, 10 µM staurosporine = 100%; series mostly up to 91.7 µM;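 note: cells exposed to compound for 16 hours at 37 °C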
How it was run: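 Readout: caspase-cleaved peptide-aminoluciferin substrate driving luciferase light in SH-SY5Y neuroblastoma cells after 16 h treatment. Response normalized to DMSO and 10 uM staurosporine controls.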

[9] = Cellular Toxicity (caspase-3) BJ (AID 658); details: BJ fibroblasts, luminescence, normalized: DMSO 0%, staurosporine 100%; series mostly up to 91.7 µM
How it was run: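 Caspase-Glo 3/7 luminescence, read 1 hr after reagent at room temperature, in normal BJ fibroblasts exposed 16 hours at 37 °C. AC50 values from Hill-equation concentration-response, scaled between DMSO basal and 10 uM staurosporine as 100%.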

[10] = Cellular Toxicity (caspase-3) MRC-5 (AID 659); details: MRC-5 cells, luminescence, normalized: DMSO 0%, 10 µM staurosporine 100%; series mostly up to 91.7 µM
How it was run: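 Luminescent Caspase-Glo 3/7 read-out (1 h, room temperature) after a 16 h, 37 °C compound exposure of MRC-5 lung fibroblasts at 1500 cells/well. Concentration-response AC50 from Hill equation; 0% DMSO, 100% 10 uM staurosporine.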

[11] = Cellular Toxicity (caspase-3) Mesangial (AID 660); details: mesangial cells, normalized: DMSO 0%, 100 µM tamoxifen 100%; series mostly up to 91.7 µM;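 note: combined caspase 3 and 7 activity read by Caspase-Glo luminescence; cells exposed to compound for 16 h before the caspase read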
How it was run: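 Seed cells derived from normal human renal glomeruli, incubate 5 h, add compounds across concentrations and incubate 16 h at 37 °C. Caspase 3/7 activation is then quantified by luciferase light, with AC50 derived by Hill modeling.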

[12] = Cellular Toxicity (caspase-3) SK-N-SH (AID 661); details: SK-N-SH caspase-3 activation, qHTS, DMSO as zero, staurosporine as full; series mostly up to 91.7 µM
How it was run: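 Cells were seeded and incubated 5 hr at 37 °C, dosed with compound over a concentration range for 16 hr, then given Caspase-Glo 3/7 reagent for 1 hr at room temperature before luminescence reading.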

[13] = Cellular Toxicity (caspase-3) Hek293 (AID 664); details: HEK293 caspase-3 activation, DMSO = 0%, 100 µM tamoxifen = 100%; series mostly up to 92.2 µM;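 note: cells exposed to compound for 16 h at 37 °C before readout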
How it was run: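 qHTS, HEK293 (human embryonic kidney), 16 h cpd exposure in complete medium. Caspase-3/7 activation = luminescence increase; normalized to DMSO/100 uM tamoxifen; Hill-fit AC50.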

[14] = Cellular Toxicity (caspase-3) NIH 3T3 (AID 666); details: NIH 3T3 caspase-3 activation, apoptosis/toxicity, 0% DMSO, 100% is 100 µM tamoxifen; series mostly up to 92.2 µM
How it was run: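 Cells were plated at 1000 per well and incubated 5 hr at 37°C, then compound was added for 16 hr. Caspase-Glo 3/7 reagent followed for 20 min at room temperature before luminescence was read.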

[15] = Cellular Toxicity (caspase-3) Renal Proximal Tubule (AID 667); details: renal proximal tubule cells, primary cells freshly taken from rat, solvent-only wells 0%, staurosporine 100%; series mostly up to 91.7 µM;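 note: cells exposed to compound for 16 hours at 37 °C before detection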
How it was run: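 Caspase-Glo 3/7 read-out, rat primary kidney proximal tubule cells. Compound exposure 16 h, 37 °C; detection after 1 h at RT. Activity scaled to DMSO and 10 uM staurosporine.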

[16] = qHTS Assay for Identification of Small Molecule Inducers of Hypoxia Response (AID 2120; active = well fitted curve in the direction sought with a large enough effect in the signal ratio, with a control signal flat, not every such curve was filed as active; the % refers to the signal ratio); details: hypoxia response reporter cells, beta-lactamase ratio readout; series mostly up to 104 µM
How it was run: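 Cell-based qHTS for reporter induction: hypoxia response element controlled beta-lactamase in ME-180 cells. Compounds incubated 17 h at 37 degrees C; activity from blue/green (460/530 nm) ratio, inducers ranked by AC50.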

[17] = qHTS assay for small molecule antagonists of retinoid X receptor alpha signaling (AID 588546); details: HEK293T RXRa-UAS-bla, beta-lactamase ratio, antagonist mode; measured here: W530 green channel, cytotoxicity proxy;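 note: cells stimulated with 9-cis-retinoic acid as agonist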
How it was run: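 Beta-lactamase reporter inhibition, read as CCF4 fluorescence ratio (ex 405, em 460/530 nm) after 2 h at RT. HEK293T UAS-bla cells, 2500/well, were stimulated with 9-cis-RA at 500 or 100 nM final alongside test compound for 18 h at 37 C.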

[18] = molecular target: Peroxisome proliferator-activated receptor alpha (Homo sapiens) (UniProt Q07869); test: qHTS assay for small molecule agonists of the peroxisome proliferator-activated receptor alpha (PPARalpha) signaling pathway (AID 651778); details: PathHunter PPARalpha complementation, chemiluminescence, 6 h; max response: stronger effect = higher value
How it was run: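 Chemiluminescence from complemented enzyme reported PPARalpha activation in cells after 6 hr of compound treatment at 37 C. The detection reagent was incubated for 60 min at room temperature, and compounds were scored as agonists.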

[19] = qHTS assay for cell viability of HEK293 cells (AID 743288); details: ATP luminescence (CellTiter-Glo), 18 h; max response: stronger effect = lower value; note: nearly all actives have a fitted effect of over 50% in size; note: potency is the fitted concentration of half-maximal effect
How it was run: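 HEK293, 18 h, 37 C, ATP luminescence. Cells at 2,000/well were allowed at least 5 h to settle before dosing; CellTiter-Glo developed 30 min at RT.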

[20] = molecular target: Mitogen-activated protein kinase 10 (Mus musculus) (UniProt Q61831); test: JNK3 AlphaScreen Assay (AID 530; active = well fitted curve in either direction with a large enough effect, not every such curve was filed as active;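 note: kinase came from lysate of stimulated human HepG2 cells; signal reports phosphorylation of biotinylated GST-cJun 1-79 at Ser73 with 10 µM ATP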); details: JNK3 lysate, c-Jun phosphorylation; series mostly up to 57.1 µM
How it was run: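 qHTS titrations with 15 min compound pre-incubation before adding ATP (10 uM final). Read-out: AlphaScreen of Ser73-phosphorylated biotin-GST-cJun using HepG2 lysate JNK3 activated by IL-1β and TNFα.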

Chain of Peroxisome proliferator-activated receptor alpha (Homo sapiens) (Q07869 whole entry, looked up): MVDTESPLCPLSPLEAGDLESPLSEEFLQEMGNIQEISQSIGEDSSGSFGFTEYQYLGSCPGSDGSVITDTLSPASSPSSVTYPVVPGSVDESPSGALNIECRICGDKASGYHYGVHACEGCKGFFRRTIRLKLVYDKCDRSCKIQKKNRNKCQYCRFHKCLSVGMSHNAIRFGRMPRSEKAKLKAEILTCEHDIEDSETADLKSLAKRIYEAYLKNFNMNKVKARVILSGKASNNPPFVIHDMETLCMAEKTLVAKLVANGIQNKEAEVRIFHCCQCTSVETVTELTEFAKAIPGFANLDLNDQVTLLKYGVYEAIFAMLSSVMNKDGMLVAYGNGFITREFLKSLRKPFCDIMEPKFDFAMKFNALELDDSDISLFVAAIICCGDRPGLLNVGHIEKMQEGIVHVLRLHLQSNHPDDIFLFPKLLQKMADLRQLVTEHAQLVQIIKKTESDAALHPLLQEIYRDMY

Cc1ccc([N+](=O)[O-])cc1N
Potency [1]: > 92 µM (inactive)
Potency [2]: > 92 µM (inactive)
outcome [3]: inactive
Potency [4]: inactive
activity change, negative = cytotoxicity [5]: -1.39% (inactive)
outcome [6]: inactive
outcome [7]: inactive
outcome [8]: inactive
outcome [9]: inactive
outcome [10]: inactive
outcome [11]: inactive
outcome [12]: inactive
outcome [13]: inactive
outcome [14]: inactive
outcome [15]: inactive
outcome [16]: inactive
max response [17]: -2.85% and -10.6%
max response [18]: -4.31% (inactive) and -1.18% (inactive)
max response [19]: -2.6% (inactive) and -12% (inactive)

COc1ncc2nc(-c3ccccc3)c(=O)n(CCc3ccccc3)c2n1
Potency [20]: inactive

O=C(O)c1ccc(O)cc1O
Potency [1]: > 92 µM (inactive)
Potency [2]: > 92 µM (inactive)
Potency [20]: inactive
outcome [3]: inactive
Potency [4]: inactive
activity change, negative = cytotoxicity [5]: 5.57% (inactive) and 9.36% (inactive)
outcome [6]: inactive
outcome [7]: inactive
outcome [8]: inactive
outcome [9]: inactive
outcome [10]: inactive
outcome [11]: inactive
outcome [12]: inactive
outcome [13]: inactive
outcome [14]: inactive
outcome [15]: inactive
outcome [16]: inactive
max response [17]: -5.6%
max response [18]: -2.85% (inactive) and -4.3% (inactive)
max response [19]: -11.1% (inactive) and 9.9% (inactive)

Cc1ccccc1-c1ccc2ncnc(NCCN3CCOCC3)c2c1
Potency [20]: inactive

COCCn1c(=O)c(-c2ccc(F)cc2)nc2cnc(Oc3ccccc3)nc21
Potency [20]: inactive

CCNc1ncc2nc(CCc3ccccc3)c(=O)n(C3CC3)c2n1
Potency [20]: inactive

N#Cc1cccc(-c2ccc3ncnc(NCc4cccs4)c3c2)c1
Potency [20]: inactive

ClCCCl
Potency [1]: > 92 µM (inactive)
Potency [2]: > 92 µM (inactive)
Potency [20]: inactive
outcome [3]: inactive
Potency [4]: inactive
activity change, negative = cytotoxicity [5]: 8.24% (inactive)
outcome [6]: inactive
outcome [7]: inactive
outcome [8]: inactive
outcome [9]: inactive
outcome [10]: inactive
outcome [11]: inactive
outcome [12]: inactive
outcome [13]: inactive
outcome [14]: inactive
outcome [15]: inactive
outcome [16]: inactive
max response [17]: -8.92% and -8.87% and -8.24%
max response [18]: 1.65% (inactive) and -1.11% (inactive)
max response [19]: -0.0928% (inactive) and -7.5% (inactive) and -2.25% (inactive)

O=NO
Potency [1]: > 92 µM (inactive)
Potency [2]: > 92 µM (inactive)
Potency [20]: inactive
outcome [3]: inactive
Potency [4]: inactive
activity change, negative = cytotoxicity [5]: -3.1% (inactive) and 3.16% (inactive)
outcome [6]: inactive
outcome [7]: inactive
outcome [8]: inactive
outcome [9]: inactive
outcome [10]: inactive
outcome [11]: inactive
outcome [12]: inactive
outcome [13]: inactive
outcome [14]: inactive
outcome [15]: inactive
outcome [16]: inactive
max response [17]: -4.23% and -6.24%
max response [18]: 0.744% (inactive) and -3.6% (inactive)
max response [19]: 0.172% (inactive) and -0.275% (inactive)

S=C1NC=NC2N=CNC12 (centres undefined)
Potency [1]: 0.128 µM (active)
Potency [2]: 1.23 µM (active)
Potency [20]: inactive
outcome [3]: inactive
Potency [4]: 0.158 µM (active)
Potency [5]: 0.501 µM (active)
outcome [6]: inactive
outcome [7]: inactive
outcome [8]: inactive
outcome [9]: inactive
outcome [10]: inactive
outcome [11]: inactive
outcome [12]: inactive
outcome [13]: inactive
outcome [14]: inactive
outcome [15]: inactive
outcome [16]: inactive
max response [17]: 4.27%
max response [18]: -7.07% (inactive)
Potency [19]: 2.24 µM (active)
